ChEMBL document CHEMBL4513216, “Probing the Open Global Health Chemical Diversity Library for Multistage-Active Starting Points for Next-Generation Antimalarials” (ACS Infect Dis, 2020)
In all, about 65,000 compounds went through this assay and about 2,100 (3.2%) showed an effect of 50% or more. The median lay at about -52%. The entries come from a sample that favours strong results as a whole.

test system: Plasmodium falciparum; assay: Screen against P. falciparum Asexual Blood Stage (ABS), at 5uM; format: functional, Dd2; conditions: tested at 5 uM

Structure (SMILES)	INHIBITION [%]
Cc1c(C(=O)N2CCC(N3CCCCC3)CC2)n(C)c2ccc(Cl)cc12	88
CCc1cnc(N)nc1NC(C)c1ccc(C)c(C)c1 (stereo not given)	73.8
c1cncc(CO[C@H]2CO[C@@]3(CCN(Cc4ccoc4)C3)C2)c1	23.3
CCCN1CCN(C(=O)c2ccc(Cl)cn2)[C@H]2CS(=O)(=O)C[C@H]21	-54.2
Clc1ccc(COCC2CCN(Cc3ccccn3)CC2)cc1	90.7
Cc1cnn(CC(C)NCCc2cccs2)c1 (stereo not given)	-30.1
O=C(c1cn(Cc2ccccc2)c2ncccc12)N1CCCCC1	-11.9
O=C(Cc1ccccc1)N1CCN(Cc2noc(C3CC3)n2)CC1	-62.4
CC(C)CN1CCC2(CC1)CN(C(=O)C(C)C)C2	-69.1
CC1(C)CC2(CCO1)NC(=O)c1cc(Br)ccc1-n1nnnc12 (stereo not given)	-59.6
c1ccc(CN2CCOC3CNCC[C@H]32)cc1 (stereo not given in full)	23.5
Cc1c(NC(=O)NC2CN3CCC2CC3)cccc1C(=O)N1CCCC1 (stereo not given)	-83.7
NCC1CCCN(c2nc(-c3ccccc3)nc3c2CCNCC3)C1 (stereo not given)	85.9
CN(C)CCN1C(=O)CCCC12CCCN(Cc1cccs1)C2 (stereo not given)	73.5
CN(C)C(=O)[C@H]1C[C@H]2OCC[C@H]2N(Cc2ccccn2)C1	-13.3
COCCNC(=O)[C@H]1CN2CCC1C[C@@H]2Cn1cc(C(C)(C)C)nn1 (stereo not given in full)	-65.8
Cc1cnc(N2CCN3C[C@H](OCc4ccccn4)C[C@H]3C2)nc1	-24.1
Cc1c(C2N3CC4(C)CN2CC(C)(C3)C4=O)[nH]c(=O)[nH]c1=O (stereo not given)	-53.4
Cc1ccc(C(O)CN2CCN(Cc3nccn3C)CC2)cc1C (stereo not given)	80.4
CSc1nccc(N2CCN(C)C3(CCNC(=O)CC3)C2)n1 (stereo not given)	-69.1
CCN1CCN(Cc2csc(C(C)C)n2)CC1	-17.1
CCCOc1cc(Cl)c(CN2CCNC(C(=O)NC3CC3)C2)cc1OC (stereo not given)	75.4
CN1C(=O)CCC12CCCN(Cc1nccs1)C2 (stereo not given)	-74.2
CCCN1CC[C@@H]2OC[C@H](C(=O)Nc3cccnc3)C[C@@H]2C1	-131

Structure (SMILES)	INHIBITION [%]
CN1C[C@@H]2COC[C@]2(C(=O)NCc2cccs2)C1	-12.4
Cc1nc(C2(NCC(=O)NC(=O)NCC(F)(F)F)CCCCC2)no1	-29.3
COCCN(CCOC)C(=O)c1cn(C(C)(C)C)c2ncccc12	-81.6
CN1CCCC(Cc2cncc(Br)c2)CC1 (stereo not given)	-65
COc1ccc(N2CCCC3(C2)CN(c2nncs2)CCO3)cc1 (stereo not given)	88
CN1CC[C@H]2OCC[C@@]2(C(=O)NCCc2ccccn2)C1	12.7
CN(C)CCN(C)C[C@H]1CN2CC[C@H]1C[C@@H]2CNC(=O)Nc1ccsc1	-49.3
OC(COCc1ccc(Cl)cc1)CN1CCC(c2ccn[nH]2)CC1 (stereo not given)	70.9
CCN(C)c1ncc2c(c1C(=O)O)CCN(C1CCOC1)C2 (stereo not given)	-4.54
Cc1cnc(N2CC3(CCN(Cc4cccnc4)C3)C2)nc1	12.1
Cc1nc[nH]c1CN1CCCC12CCN(c1ccccn1)CC2	-15.3
CC(Cc1c(F)cccc1F)NC(=O)NCc1ncnn1C (stereo not given)	-43.1
Cc1nc(CNCc2c(C(C)C)nn(C)c2N2CCOCC2)cs1	71.7
Cc1ccc(N2CC[C@@H]3[C@@H]2CCN3Cc2ccsc2)nn1	-103
O=S1(=O)CCC(n2cc(C3=CCN(CCc4ccccc4)CC3)cn2)C1 (stereo not given)	-45.5
Cc1cc(N2CCCN(CCc3ccccc3)CC2)ccn1	87
CO[C@H]1CCN(Cc2cccs2)[C@@H]2CN(Cc3ccncc3)C[C@H]12	61.5
COc1ccc2[nH]c(CNc3cc(C4CCNCC4)nc(C)n3)cc2c1	84.1
c1cncc(N2CCCC3(CN(Cc4cccs4)CCO3)C2)c1 (stereo not given)	-22.7
CNc1ncccc1C(=O)N1CCN(C)C2(CCN(C)CC2)C1	-111
COc1ccccc1OCCN(C)c1cc(C)nc(N)n1	70.2
O=C(NCCc1ccccn1)[C@@]12CCO[C@@H]1CCN(CC1CC1)C2	30.8
CCOCC(O)CN1CCN(C(=O)Cc2ccc3c(c2)CCC3)CC1 (stereo not given)	69.6
O=C1Nc2ccccc2C12CCN(Cc1cccs1)CC2	-14.5

Structure (SMILES)	INHIBITION [%]
c1cncc(COC[C@H]2CC[C@H]3[C@H](CCN3Cc3nccs3)O2)c1	-35.5
Cc1sc2nc(CCN)nc(N3CC(N4CCCCC4)C3)c2c1C	81.6
CC(C)CCC(=O)N1C[C@H]2CCN[C@H]2C1	-114
CC(C)C(=O)N1C[C@H]2CCCN[C@H]2C1	28.1
O=C(Cc1ccsc1)N1CCN(CCOc2ccccc2)CC1	19.5
Cc1cccc(CN2CC3C[C@]3(NC(=O)c3ccco3)C2)n1 (stereo not given in full)	-83.2
CCOC(C)c1noc(CN(C)C(=O)C2C(C)(C)C2(C)C)n1 (stereo not given)	-124
COc1cc(CNCC(O)c2ccc(F)c(F)c2)cc2c1OCO2 (stereo not given)	78.2
CC(C)(C)c1cn2c(n1)C(CNCc1ccccn1)CCC2 (stereo not given)	92.9
CCc1noc(CN2CCOC3(CCCC3)C2)n1	-159
Cc1cccnc1CCNC(=O)[C@@]12CNC[C@@H]1CN(S(C)(=O)=O)C2	-50.4
CC(C)NC(=O)N1CCOC2(CNC2)C1	-131
Nc1nc2c(c(N3CCCC(c4nnc5ccccn45)C3)n1)CCNC2 (stereo not given)	84.8
C[C@@H]1CN(C2CCOCC2)C[C@]12CCN(c1cccnc1)C2=O	-104
CN1CCn2c(-c3ccccc3)cnc2C12CCN(CC1CC1)CC2	80.9
CC(C)N(C)Cc1cncc2c1CCN(Cc1cccs1)C2	1.43
Cn1cc(CN2CCCC(CCc3ccc(F)cc3F)C2)cn1 (stereo not given)	89.3
Fc1cccc(Nc2nc(N3CCCC3)nc3c2CNCC3)c1	84.3
Cc1ccc(C(=O)N2C[C@@H]3OCCN(CC4CCCC4)[C@@H]3C2)cn1	-30
CCN1CCC2(CC1)CC(Nc1ncccn1)CO2 (stereo not given)	-11
Cc1cc(CN2C[C@@H]3CCCO[C@@H]3[C@H](NS(C)(=O)=O)C2)no1	-28.3
Cc1ccc(C(=O)N2C[C@@H]3CCCO[C@@H]3[C@H](N3CCCC3)C2)cn1	-108
